Rows were chosen to be rich in hits. Some 1.2% of all compounds tested hit in one or more screens of this group.
MmCpn inh: blocks the Methanococcus maripaludis chaperonin Mm-Cpn; purified Mm-Cpn ATPase, ADP Transcreener TR-FRET; Potency, µM (titrated, usually from 76.9 µM), usual class: inhibitors; 330,000 tested, 0.031% active; AID 504842; also: nearly all actives have a fitted effect of over 80% in size
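25 nM Mm-CPN + cpd, 10 min 37°C; + 10 uM ATP, 30 min 37°C; buffer 30 mM Tris pH 7.4, 100 mM KCl, 5 mM MgCl2, 1 mM DTT; Transcreener ADP HTRF detection 30 min RT.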
RXFP1 ag: RXFP1 (human) receptor agonism; Q9HBX9; HEK293T-RXFP1 cAMP TR-FRET, 30 min; response scale: percent of porcine relaxin response, buffer zero; Potency, µM (titrated, usually from 57.5 µM), actives largely listed as activators; 370,000 tested, 0.3% active; also: nearly all actives have a fitted effect of over 60% in size
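cAMP rise read by TR-FRET after 30 min, 37C compound exposure (up to 58 uM) in RXFP1-transfected HEK293 cells with Ro 20174 present. EC50 from Hill-equation fits, with 29 nM porcine relaxin as 100% and buffer as basal.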
CCT modulator: cytosolic chaperonin activity modulation | activity change, % (no concentration beside the values), hits read low | purified chaperonin ATPase assay, HTRF ADP detection, 30 min | 360,000 tested, 0.3% active | AID 651819; in the data active = activity change below about -30%
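TRiC (40 or 20 nM final, by batch activity) in 30 mM Tris pH 7.4, 100 mM KCl, 5 mM MgCl2, 1 mM DTT was treated with compound at 76 uM single dose, then 10 uM ATP, 30 min at 37 °C. ADP was read by HTRF Transcreener.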
gsp agonist: activates gsp, the McCune-Albright syndrome mutation; Potency, µM (doses to about 76.9 µM), actives largely listed as activators; AID 624287; 340,000 tested, 0.13% active; gsp mutant cells, cAMP HTRF, 30 min; active = well fitted activation curve with a large enough effect; inconclusive = small, poorly fitted or top-dose-only effect, or another doubt; inactive = no such curve, though single readings can be large or run the other way; cell line not stated here;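 also: phosphodiesterase inhibitor Ro 20-1724 added with compounds to block cAMP breakdown; nearly all actives have a fitted effect of over 60% in size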
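Cells stably selected in G418 were plated at 2000/well, grown 16-24 hr, then given compounds in DMSO with the PDE inhibitor […] (300 uM solution added) for 30 min at 37C; cAMP was read by HTRF.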
gsp antag: antagonists of gsp mutant (McCune-Albright syndrome) | gsp-mutant cells, cAMP HTRF, 30 min | Potency, µM (highest dose often 76.9 µM), hits mostly inhibitors | 340,000 tested, 0.4% active | AID 624288; calls by dose curve; cell line not stated here;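 also: intracellular cAMP measured with PDE inhibitor Ro 20-1724 present during compound exposure; nearly all actives have a fitted effect of over 65% in size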
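HTRF cAMP measurement after 30 min RT detection following 30 min, 37C compound treatment alongside […] (added as 300 uM solution) in G418-selected cells seeded at 2000/well and grown 16–24 h.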
RXFP1 antagonist: antagonists of human relaxin receptor RXFP1; Q9HBX9; HEK293-RXFP1, relaxin-stimulated cAMP HTRF, 30 min; hits give low values; activity change, negative = inhibition, % at 57.5 µM; 350,000 tested, 0.59% active;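 active = activity change of -60% or lower, but not beyond a set lower limit; inconclusive = change between -60% and -40%, or beyond the set limit; inactive = change above -40%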
Of the large screens only hits and unclear results are named; the others gave an inactive call; ! = a repeat was not active. Unless noted, calls follow the shape of the dose curve; as a rule, active = well fitted curve in the direction sought with a large enough effect; inconclusive = small, poorly fitted or top-dose-only effect, or another doubt; inactive = no such curve, though single readings can be large; an effect the other way counts as inactive or inconclusive.

Cc1ccc(C(C)C)c(OCC(=O)Nc2ccc3c(c2)nc(CCN2CCCCC2)n3C)c1	gsp agonist inconclusive, RXFP1 antagonist -60.6
COCCCn1c(=O)c2sccc2n2c(CCCC(=O)NC3CCC(C)CC3)nnc12 (stereo not given)	none (no result: MmCpn inh, CCT modulator, gsp agonist, gsp antag)
O=C(NCc1ccc(Cl)cc1)C1CCCN(c2cnccn2)C1 (stereo not given)	gsp agonist inconclusive
O=C(CCc1ccc(S(=O)(=O)N2CCOCC2)cc1)Nc1nc(COc2ccccc2)cs1	gsp antag 28.2µM
COc1cc(Cl)c(C)cc1NC(=O)c1nn(C)c2c1CSc1ccccc1-2	none (no result: MmCpn inh, CCT modulator, gsp agonist, gsp antag)
COc1cc(-c2cc(OC)c3c(C)oc(C)c3c(=O)c2)ccc1OC(=O)c1ccccc1C	RXFP1 antagonist -65.2 (no result: MmCpn inh, CCT modulator, gsp agonist, gsp antag)
O=[N+]([O-])c1c(Nc2ccccc2O)ccc2nonc12	none
Cc1ccc(C(C)C)c(OCC(=O)Nc2cccc(S(=O)(=O)NC3=NCCCCC3)c2)c1	CCT modulator -35.5
CC(=O)Nc1ccc(N/C=C/C(=O)c2ccco2)cc1	none
Cc1ccc(C(=O)Nc2cccc(Oc3ccccc3)c2)o1	RXFP1 antagonist -72
O=C(Cn1c(-c2cccs2)cc2ccccc21)NCCCN1CCN(c2cccc(Cl)c2)CC1	none (no result: MmCpn inh, CCT modulator, gsp agonist, gsp antag)
O=C(Nc1nc(-c2ccc(S(=O)(=O)N3CCCCCC3)cc2)cs1)c1ccccc1	MmCpn inh 35.5µM
Cc1cccc(C)c1NS(=O)(=O)c1c(C)[nH]c(=O)[nH]c1=O	CCT modulator -36.8
CCN(CC)c1ccc(N=Cc2ccc([N+](=O)[O-])o2)cc1	gsp antag inconclusive, RXFP1 antagonist -67
CC1CCN(S(=O)(=O)c2cc(C(=O)NCc3ccccc3)n(C)c2)CC1	none (no result: MmCpn inh, CCT modulator, gsp agonist, gsp antag, RXFP1 antagonist)
Cc1cc(C)cc(N2C(=O)C=CC2=O)c1	gsp antag inconclusive, RXFP1 antagonist -85.1 (no result: MmCpn inh, RXFP1 ag)
O=C1CC2(CCCC2)CC(=O)N1	none (no result: MmCpn inh, RXFP1 ag, CCT modulator, gsp agonist, gsp antag)
COc1cccc(Nc2nc3ccc(C(=O)c4ccccc4)cc3n3c(C)nnc23)c1	none (no result: MmCpn inh, CCT modulator, gsp agonist, gsp antag)
Cc1ccc(N2CC(NC(=O)CCc3ccccc3)CC2=O)cc1 (stereo not given)	none (no result: MmCpn inh, CCT modulator, gsp agonist, gsp antag)
NC(=O)CSc1nc2c(c(=O)n1-c1ccccc1)C1(CCCCC1)Cc1ccccc1-2	none
COc1ccc(NS(=O)(=O)c2cccc(C(=O)NCC(c3ccco3)N3CCCCC3)c2)cc1 (stereo not given)	RXFP1 antagonist -73
Cc1ccccc1OCC(=O)Nc1cccc(S(=O)(=O)NC2=NCCC2)c1	none
CCN(CC)c1ccc(N=Cc2ccccc2[N+](=O)[O-])cc1	MmCpn inh inconclusive, gsp antag inconclusive, RXFP1 antagonist -68
Cc1cc(C)c2c(CC(=O)Nc3nnc(CC(C)C)s3)coc2c1	none (no result: MmCpn inh, CCT modulator, gsp agonist, gsp antag)
O=C(c1ccccc1)C(CN1CCCCC1)c1ccccc1 (stereo not given)	RXFP1 antagonist -82 (no result: MmCpn inh, RXFP1 ag)
COc1cccc(C(=O)Nc2cccc(OCc3cc(=O)n4cc(C)ccc4n3)c2)c1	none (no result: MmCpn inh, CCT modulator, gsp agonist, gsp antag)
COc1ccc(C(=O)Oc2ccc(Br)cc2C(=S)N2CCOCC2)cc1	RXFP1 antagonist -67.2
CCOC(=O)C1CCN(C(=O)Cn2nc(C)n3cccc3c2=O)CC1	RXFP1 ag inconclusive, gsp agonist inconclusive
Cc1ccc(C(=O)Cn2nnc(-c3cccs3)n2)cc1	gsp agonist inconclusive, gsp antag 50.1µM
Cc1cccc2c1NC(=O)/C2=C\C(=O)c1cccs1	RXFP1 antagonist -91.7
CN(Cc1ccccc1)C(=O)COC(=O)C1CCN(S(=O)(=O)c2ccc(Cl)c(C(F)(F)F)c2)CC1	RXFP1 antagonist -96
C[C@]12CCC(=O)C=C1[C@@H]1C[C@@H]1[C@H]1[C@@H]3[C@@H]4C[C@@H]4[C@@]4(CCC(=O)O4)[C@@]3(C)CC[C@@H]12	none (no result: MmCpn inh, RXFP1 ag, CCT modulator, gsp agonist, gsp antag)
Cc1ccccc1-c1noc(-c2ccc(N3CCCC3)c([N+](=O)[O-])c2)n1	none (no result: MmCpn inh, CCT modulator, gsp agonist, gsp antag, RXFP1 antagonist)
Cc1sc(NC(=O)CSc2nnc(-c3ccc(F)cc3)o2)c(C#N)c1C	CCT modulator -50, gsp antag inconclusive
O=C(Nc1nc(-c2ccc3c(c2)OCCO3)cs1)c1ccc(S(=O)(=O)N2CCCCC2)cc1	none
OC1(c2ccccc2)CCN(Cc2ccccc2)CC1	none (no result: gsp antag)

Compound activity (PubChem BioAssay)
